PubChem BioAssay AID1159580 (chemical genetic matrix, 2015)
Values joined by “and” are separate entries in the source; they are usually repeats but may differ in a detail not shown here. Identical values can stand only once. About 2,000 (36%) of roughly 5,500 compounds were called active. About 18% were inconclusive and are not listed. Cut-off read from the data, not from the text of the source: active = normalized growth mostly below about 0.91 (no sharp cut-off); inconclusive = no clear call, values can overlap the other calls; inactive = mostly above about 0.92. The list shows a part of the results.

Test: chemical genetic growth profiling, strain panel (AID 1159580);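 note: tested at 20 µM; growth read once vehicle control cultures reached saturation at 30 °C; 1 = growth at the plate median or of vehicle wells; lower values mean less growth of the strain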
Conditions: S. cerevisiae deletion strains, growth OD

Measured: normalized growth

O=C(O)c1cc2ccccc2[nH]1
inactive: locus YAL013W, strain DEP1, stronger effect = lower value 1.01 | locus YAL021C, strain ccr4, stronger effect = lower value 0.969 | locus YAL026C, strain drs2, stronger effect = lower value 0.99 | locus YAL030W, strain snc1, stronger effect = lower value 1 | locus YBL061C, strain skt5, stronger effect = lower value 0.996 | locus YBR009C, strain hhf1, stronger effect = lower value 0.996 | locus YBR021W, strain FUR4, stronger effect = lower value 0.98 | locus YBR023C, strain chs3, stronger effect = lower value 0.994 | locus YBR171W, strain sec66, stronger effect = lower value 0.982 | locus YBR229C, strain ROT2, stronger effect = lower value 1 | locus YBR231C, strain swc5, stronger effect = lower value 0.994 | locus YBR279W, strain paf1, stronger effect = lower value 0.991 | locus YCL011C, strain gbp2, stronger effect = lower value 0.98 | locus YCL016C, strain dcc1, stronger effect = lower value 0.998 | locus YCL029C, strain bik1, stronger effect = lower value 1.01 | locus YCL061C, strain MRC1, stronger effect = lower value 0.973 | locus YCL069W, strain vba3, stronger effect = lower value 0.984 | locus YCR088W, strain abp1, stronger effect = lower value 0.98 | locus YDL005C, strain med2, stronger effect = lower value 0.982 | locus YDL035C, strain GPR1, stronger effect = lower value 1.01 | locus YDL040C, strain nat1, stronger effect = lower value 0.995 | locus YDL074C, strain BRE1, stronger effect = lower value 1.01 | locus YDL101C, strain DUN1, stronger effect = lower value 1.02 | locus YDL134C, strain PPH21, stronger effect = lower value 1.01 | locus YDL185W, strain tfp1, stronger effect = lower value 1.01 | locus YDL192W, strain arf1, stronger effect = lower value 1.02 | locus YDR001C, strain nth1, stronger effect = lower value 0.977 | locus YDR069C, strain doa4, stronger effect = lower value 1 | locus YDR101C, strain arx1, stronger effect = lower value 1.02 | locus YDR137W, strain rgp1, stronger effect = lower value 0.938 | locus YDR150W, strain NUM1, stronger effect = lower value 1.01 | locus YDR159W, strain sac3, stronger effect = lower value 0.982 | locus YDR162C, strain NBP2, stronger effect = lower value 1.04 | locus YDR195W, strain ref2 0.978 | locus YDR297W, strain sur2, stronger effect = lower value 0.981 | locus YDR318W, strain mcm21, stronger effect = lower value 1.01 | locus YDR334W, strain swr1, stronger effect = lower value 0.958 | locus YDR335W, strain msn5, stronger effect = lower value 0.987 | locus YDR388W, stronger effect = lower value 1.01 | locus YDR392W, strain spt3, stronger effect = lower value 0.947 | locus YDR502C, strain sam2, stronger effect = lower value 1.01 | locus YEL003W, strain gim4, stronger effect = lower value 0.978 | locus YEL037C, strain rad23, stronger effect = lower value 0.982 | locus YEL061C, strain CIN8 (second series), stronger effect = lower value 0.981 | locus YEL061C, strain CIN8, stronger effect = lower value 1 | locus YER015W, strain faa2, stronger effect = lower value 0.989 | locus YER016W, strain bim1, stronger effect = lower value 1 | locus YER110C, stronger effect = lower value 1.02 | locus YER111C, strain swi4, stronger effect = lower value 0.997 | locus YER155C, strain BEM2 (second series), stronger effect = lower value 1.01 | locus YER155C, strain BEM2, stronger effect = lower value 0.992 | locus YER167W, strain BCK2, stronger effect = lower value 1.01 | locus YFR010W, strain ubp6, stronger effect = lower value 0.968 | locus YGL078C, strain dbp3, stronger effect = lower value 0.995 | locus YGL086W, strain mad1, stronger effect = lower value 1.02 | locus YGL167C, strain pmr1, stronger effect = lower value 0.993 | locus YGL173C, strain kem1, stronger effect = lower value 0.975 | locus YGL227W, strain vid30, stronger effect = lower value 0.982 | locus YGL240W, strain doc1, stronger effect = lower value 1 | locus YGL248W, strain PDE1, stronger effect = lower value 1 | locus YGL253W, strain hxk2, stronger effect = lower value 0.987 | locus YGR078C, strain PAC10, stronger effect = lower value 0.99 | locus YGR135W, strain pre9, stronger effect = lower value 1.01 | locus YGR229C, strain SMI1, stronger effect = lower value 0.999 | locus YGR252W, strain gcn5, stronger effect = lower value 0.984 | locus YHR013C, strain ard1, stronger effect = lower value 1 | locus YHR027C, strain rpn1, stronger effect = lower value 1.02 | locus YHR030C, strain SLT2, stronger effect = lower value 1.01 and 1.03 | locus YHR079C, strain IRE1 (second series), stronger effect = lower value 1.01 | locus YHR079C, strain IRE1, stronger effect = lower value 1 | locus YHR094C, strain hxt1, stronger effect = lower value 1.02 | locus YHR129C, strain ARP1, stronger effect = lower value 1.01 | locus YHR142W, strain chs7, stronger effect = lower value 0.928 | locus YHR200W, strain rpn10, stronger effect = lower value 1.02 | locus YIL066C, strain RNR3, stronger effect = lower value 1.02 | locus YIL073C, strain SPO22, stronger effect = lower value 1.07 | locus YIL125W, strain kgd1, stronger effect = lower value 0.995 | locus YIR030C, strain dcg1, stronger effect = lower value 1.01 | locus YJL092W, strain hpr5, stronger effect = lower value 0.97 | locus YJL095W, strain BCK1 (second series), stronger effect = lower value 1 | locus YJL095W, strain BCK1, stronger effect = lower value 1.01 | locus YJL115W, strain asf1, stronger effect = lower value 0.975 | locus YJL129C, strain trk1, stronger effect = lower value 0.971 | locus YJL134W, strain LCB3, stronger effect = lower value 1.01 | locus YJL154C, strain vps35, stronger effect = lower value 0.966 | locus YJL164C, strain tpk1, stronger effect = lower value 1 | locus YJL166W, strain qcr8, stronger effect = lower value 1 | locus YJL168C, strain set2, stronger effect = lower value 1.02 | locus YJL187C, strain SWE1 (second series), stronger effect = lower value 1.01 | locus YJL187C, strain SWE1, stronger effect = lower value 0.988 | locus YJR043C, strain POL32, stronger effect = lower value 0.99 | locus YJR066W, strain TOR1, stronger effect = lower value 0.935
